Results on 21 compounds are retold here after PubChem BioAssay (Tox21).

Inconclusive results are not listed. Unmarked numbers belong to inactive results. The source made the active and inactive calls. Unless noted, calls come from the whole dose curve; as a rule, active = well fitted curve in the direction sought with a large enough effect in the repeat runs; inconclusive = weak or mixed curves; inactive = no such curve, though single readings can be large; an effect the other way counts as inactive or inconclusive.

The nature of test [1]: qHTS assay to identify small molecule antagonists of the retinoid acid receptor (RAR) signaling pathway - cell viability counter screen (AID 1159551). Note: nearly all actives have a fitted effect of over 35% in size. An outline of the steps:
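C3RL4 cells were seeded overnight at 37 C, then treated with compounds plus 1 uM (final) retinol for 6 h at 37 C. Viability was read as ATP by CellTiter-Glo luminescence after 30 min at room temperature.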
For orientation: qHTS replaces the single test concentration by a dilution series.

The nature of test [2]: qHTS assay to identify small molecule antagonists of the retinoic acid receptor (RAR) signaling pathway (AID 1159552; note: nearly all actives have a fitted effect of over 50% in size; note: potency is the fitted concentration of half-maximal effect). An outline of the steps: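 Antagonism of retinol-induced RARE reporter activity was measured in C3RL4 cells. Exposure to compounds and 1 uM final retinol lasted 6 hr at 37 C, with luminescence as endpoint.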
A short description of test [3]: qHTS assay to identify small molecule agonists of the retinoic acid receptor (RAR) signaling pathway (AID 1159553). Note: potency is the fitted concentration of half-maximal effect. The method in brief:
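C3RL4 cells carrying a RARE luciferase reporter were plated overnight at 37 C, then exposed to compounds in DMSO for 6 hr at 37 C and 5% CO2. Luminescence was read 30 min after luciferase reagent addition at room temperature.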

Test [4] can be described thus: qHTS assay to identify small molecule antagonists of the estrogen related receptor (ERR) signaling pathway from Tox21 library - cell viability counter screen (AID 1224834). Note: nearly all actives have a fitted effect of over 30% in size. Note: potency is the fitted concentration of half-maximal effect. The method in brief: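 ERR reporter cells were plated 6 h before compound addition, then exposed to test compounds in DMSO for 17.5 h at 37 C. Viability was read as CellTiter-Fluor fluorescence after a 30-minute incubation at 37 C.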

Test [5] has as its target Luciferin 4-monooxygenase (Photinus pyralis) (UniProt P08659). Briefly: qHTS assay to identify small molecule inhibitors of firefly luciferase (AID 1224835). Note: nearly all actives have a fitted effect of over 25% in size. Note: potency is the fitted concentration of half-maximal effect. An outline of the steps: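 Inhibition of purified Photinus luciferase is measured by luminescence. Substrate levels (D-luciferin, ATP) sit at their KM values. Each compound is tested in a concentration series.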
A short description of test [6]: qHTS assay to identify small molecule antagonists of the constitutive androstane receptor (CAR) signaling pathway - cell viability counter screen (AID 1224837). For activity change, negative = cytotoxicity: series mostly up to about 92 µM. Note: nearly all actives have a fitted effect of over 45% in size. Note: potency is the fitted concentration of half-maximal effect. An outline of the steps: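 HepG2 cells stably expressing hCAR and a CYP2B6-2.2kb reporter were plated and pre-incubated 4 hr at 37 C/5% CO2, then given compounds at 15 concentrations plus 50 nM CITCO (final). After 23 hr, viability was read by CellTiter-Fluor fluorescence.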

The target in test [7] is Nuclear receptor subfamily 1 group I member 3 (Homo sapiens) (UniProt Q14994). Briefly: qHTS assay to identify small molecule antagonists of the constitutive androstane receptor (CAR) signaling pathway (AID 1224838). Note: nearly all actives have a fitted effect of over 40% in size. Note: potency is the fitted concentration of half-maximal effect. An outline of the steps:
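HepG2 cells stably co-transfected with hCAR and a CYP2B6-2.2kb luciferase reporter were seeded 4 h before compound addition at 15 concentrations. Cells were stimulated with 50 nM CITCO (final) for 24 h at 37 C; luciferase luminescence was then read.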

For test [8] the target is unchanged. Description: qHTS assay to identify small molecule agonists of the constitutive androstane receptor (CAR) signaling pathway (AID 1224839). Note: nearly all actives have a fitted effect of over 15% in size. Note: potency is the fitted concentration of half-maximal effect. An outline of the steps: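 Readout: firefly luciferase luminescence via ONE-Glo. System: HepG2 double-stable for hCAR and CYP2B6-2.2kb. Conditions: 15-point compound titration, PK11195 at 0.75 uM final, 24 h incubation.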

The nature of test [9]: qHTS assay to identify small molecule antagonists of the estrogen related receptor signaling pathway with the pleiotropic PPARgamma coactivator (PGC) from Tox21 10K library - cell viability counter screen (AID 1224840; active = well fitted cell-killing curve with a large enough effect in the repeat runs, not every such curve was filed as active; note: nearly all actives have a fitted effect of over 40% in size; note: potency is the fitted concentration of half-maximal effect). The method in brief:
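PGC/ERR cells were seeded at 2,000 cells/well and left 6 hours at 37 C/5% CO2 before pin-tool addition of compounds in DMSO. After 17.5 hours at 37 C, CellTiter-Fluor was added and fluorescence read 30 minutes later.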

Test [10] in a line: qHTS assay to identify small molecule agonists of the constitutive androstane receptor (CAR) signaling pathway - cell viability counter screen (AID 1224836). For viability change, negative = cytotoxic: series mostly up to about 92 µM. Note: nearly all actives have a fitted effect of over 45% in size. Note: potency is the fitted concentration of half-maximal effect. The method in brief: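 Double-stable HepG2 hepatoma cells (hCAR plus CYP2B6-2.2kb) are treated for 23 h at 37 C with test compounds in 15-point concentration series. PK11195 at 0.75 uM final is co-added. Cell viability is quantified by CellTiter-Fluor.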

Test [11] can be described thus: qHTS assay to identify small molecule antagonists of the estrogen related receptor signaling pathway with the pleiotropic PPARgamma coactivator (PGC) from Tox21 10K library (AID 1224841; call rule not given here; note: actives are mostly falling curves and most rising ones were filed inactive; nearly all actives have a fitted effect of over 50% in size; note: potency is the fitted concentration of half-maximal effect). The method in brief: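 PGC/ERR reporter cells were seeded at 2,000 cells/well and held 6 hours at 37 C/5% CO2 before pin-tool addition of compounds in DMSO. After 18 hours at 37 C, One-Glo was added and luminescence read after 30 minutes at room temperature.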

Test [12] in a line: qHTS assay to identify small molecule agonists of the estrogen related receptor signaling pathway with the pleiotropic PPARgamma coactivator (PGC) from Tox21 10K library (AID 1224842). Note: nearly all actives have a fitted effect of over 15% in size. The method in brief: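 Luminescence from One-Glo (30 min, room temperature) measured after PGC/ERR cells had 18 h at 37 C with pinned compound (23 nL in DMSO). Cells had been seeded at 2,000 per well and pre-incubated 6 h.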

Test [13] concerns the target Thyrotropin receptor (Homo sapiens) (UniProt P16473). Description: qHTS assay to identify small molecule agonists of the thyroid stimulating hormone receptor (TSHR) signaling pathway (AID 1224843; calls by dose curve; note: nearly all actives have a fitted effect of over 45% in size; note: potency is the fitted concentration of half-maximal effect). An outline of the steps:
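Screening of the Tox21 10K collection used HEK293 cells engineered with TSHR at 800 cells per well. After a 30-min room-temperature compound exposure, HTRF cAMP reagents were added and fluorescence recorded 1 h later.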

A short description of test [14]: qHTS assay to identify small molecule agonists of the RXR signaling pathway - cell viability counter screen (AID 1159529).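 Note: HEK 293T cells carrying an RXR-alpha UAS beta-lactamase reporter; series mostly up to about 77 µM; nearly all actives have a fitted effect of over 50% in size.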 The method in brief: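 Counter screen: CellTiter-Glo luminescence. Cells: RXR-alpha-UAS-bla HEK 293T. Medium: 2% charcoal-stripped FBS. Treatment: 16 h, 37 C. Reagent incubation: 30 min, RT.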
% is set by controls: 0 for no effect and ±100 for the full control effect.

Sequence of Thyrotropin receptor (Homo sapiens) (P16473 whole entry, looked up): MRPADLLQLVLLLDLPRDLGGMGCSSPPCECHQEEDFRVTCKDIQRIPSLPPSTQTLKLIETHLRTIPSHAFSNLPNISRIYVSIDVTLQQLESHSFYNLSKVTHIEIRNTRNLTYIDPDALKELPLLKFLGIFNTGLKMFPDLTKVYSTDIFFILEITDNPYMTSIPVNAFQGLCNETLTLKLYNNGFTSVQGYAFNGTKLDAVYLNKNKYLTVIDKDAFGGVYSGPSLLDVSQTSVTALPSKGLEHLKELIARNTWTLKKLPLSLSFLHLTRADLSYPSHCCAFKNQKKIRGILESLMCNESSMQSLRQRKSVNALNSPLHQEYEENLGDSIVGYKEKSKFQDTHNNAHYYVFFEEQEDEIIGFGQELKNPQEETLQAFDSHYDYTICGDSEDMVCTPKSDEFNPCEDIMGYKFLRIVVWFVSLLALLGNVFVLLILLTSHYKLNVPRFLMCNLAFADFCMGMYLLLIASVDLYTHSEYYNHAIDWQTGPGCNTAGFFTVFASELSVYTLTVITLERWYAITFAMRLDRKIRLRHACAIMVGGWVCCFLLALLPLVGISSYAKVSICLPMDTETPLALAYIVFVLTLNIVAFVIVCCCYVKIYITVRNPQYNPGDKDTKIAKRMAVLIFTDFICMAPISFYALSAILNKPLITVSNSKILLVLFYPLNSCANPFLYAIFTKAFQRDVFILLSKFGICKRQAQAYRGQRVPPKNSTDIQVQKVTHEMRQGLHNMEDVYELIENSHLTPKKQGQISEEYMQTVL
Sequence of Luciferin 4-monooxygenase (Photinus pyralis) (P08659 whole entry, looked up): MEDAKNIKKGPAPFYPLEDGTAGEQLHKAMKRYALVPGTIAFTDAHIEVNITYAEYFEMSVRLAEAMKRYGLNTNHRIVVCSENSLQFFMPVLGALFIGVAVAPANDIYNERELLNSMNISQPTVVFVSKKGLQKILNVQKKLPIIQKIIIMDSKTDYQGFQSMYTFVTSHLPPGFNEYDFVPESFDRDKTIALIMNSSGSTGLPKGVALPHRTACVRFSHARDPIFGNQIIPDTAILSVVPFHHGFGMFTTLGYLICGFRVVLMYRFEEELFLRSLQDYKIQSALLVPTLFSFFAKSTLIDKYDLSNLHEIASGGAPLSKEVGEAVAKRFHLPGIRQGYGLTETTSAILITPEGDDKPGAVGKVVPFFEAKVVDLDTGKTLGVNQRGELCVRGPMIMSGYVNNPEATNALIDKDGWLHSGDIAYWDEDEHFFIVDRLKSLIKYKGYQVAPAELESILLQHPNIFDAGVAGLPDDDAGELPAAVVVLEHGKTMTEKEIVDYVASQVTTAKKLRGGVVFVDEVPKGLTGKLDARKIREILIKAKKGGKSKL
Sequence of Nuclear receptor subfamily 1 group I member 3 (Homo sapiens) (Q14994 whole entry, looked up): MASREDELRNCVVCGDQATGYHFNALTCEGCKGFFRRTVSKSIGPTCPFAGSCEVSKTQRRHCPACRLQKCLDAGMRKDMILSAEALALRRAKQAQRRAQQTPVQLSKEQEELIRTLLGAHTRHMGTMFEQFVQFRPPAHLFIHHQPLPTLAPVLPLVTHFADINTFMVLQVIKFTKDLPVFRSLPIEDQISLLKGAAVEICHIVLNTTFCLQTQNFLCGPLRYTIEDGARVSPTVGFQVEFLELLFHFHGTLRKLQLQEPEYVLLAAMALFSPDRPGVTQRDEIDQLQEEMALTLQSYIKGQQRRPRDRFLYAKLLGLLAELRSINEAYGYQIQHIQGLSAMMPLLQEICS

With `c1ccc2nc(N3CCNCC3)ccc2c1`, the Potency result in test [1], in test [2], in test [3], in test [4], in test [5] and in test [6] was “inactive” throughout. The Potency entry in [7], in [8] and in [9] was “inactive” throughout.
As to `O=S(=O)(NS(=O)(=O)C(F)(F)F)C(F)(F)F`, the Potency result in [1] and in test [9] was “inactive” in each case. Moreover, the results for the Potency in test [4], in [10] and in [6] were 43.1 µM (active), 24.3 µM (active) and 30.5 µM (active), respectively.
With `C=CCOC(=O)c1ccccc1N`, the Potency entry in test [1], in [2], in test [3], in test [4], in [10] and in test [7] was “inactive” throughout. Besides, the Potency result in [9], in [11], in test [12] and in test [13] was “inactive” in each case.
In the case of `C=Cc1cccc(CCl)c1`, the Potency entry in test [14], in [5], in [10], in [6], in test [7] and in [9] was “inactive” in each case. Further, the Potency entry in test [13] is “inactive”.
With `CC(C)C(Br)C(=O)NC(N)=O` (stereo not drawn), the Potency entry in test [14], in test [5], in test [6], in test [7], in test [9] and in test [13] was “inactive” in each case.
Regarding `O=C(NC(=O)c1c(F)cccc1F)Nc1ccc(Oc2ccc(C(F)(F)F)cc2Cl)cc1F`, the Potency entry in [1], in [5], in test [10], in test [6], in [7] and in test [9] was “inactive” throughout.
Regarding `CC1=C2C[C@H]3[C@@H](CC=C4C[C@@H](O)CC[C@@]43C)[C@@H]2CC[C@]12O[C@@H]1C[C@H](C)CN[C@H]1[C@H]2C`, the Potency entry in test [2], in test [3], in test [5], in test [6], in test [7] and in [8] was “inactive” in each case. In [13], the Potency entry is “inactive”. Also, the Potency in [4] and in test [9] was 26.6 µM (active) each time.
As to `c1ccc(Nc2ccc(Nc3ccccc3)cc2)cc1`, the Potency result in [1], in [2], in test [6], in test [7], in test [9] and in [11] was “inactive” each time. In addition, the Potency in test [3] was 5.43 µM (active); in test [5] it was 28.1 µM (active).
`CN1CCc2cc(Cl)c(O)cc2[C@H]2c3ccccc3CC[C@@H]21`: the Potency result in test [5], in test [7], in test [8], in test [9], in [11] and in test [12] was “inactive” in each case. For the same compound, in test [13], the Potency result is “inactive”.
For `O=[N+]([O-])[O-].[Tl+]`, the Potency entry in test [1], in [3], in [10], in [9] and in test [13] was “inactive” each time.
As to `CCCCC/C=C\C/C=C\C/C=C\C/C=C\CCCC(=O)NCC(=O)O`, the Potency result in test [1], in test [2], in [3], in test [5], in [10] and in [6] was “inactive” throughout. In addition, the Potency entry in test [7] and in test [9] was “inactive” in each case.
With `CCOP(=O)(OCC)Oc1nc(Cl)c(Cl)cc1Cl`, the Potency result in test [1], in [2], in test [3], in [5], in test [10] and in test [6] was “inactive” in each case. For the same compound, the Potency entry in test [7], in [9] and in test [13] was “inactive” each time.
`CC(C)(C)c1ccc(OP(=O)(Oc2ccccc2)Oc2ccccc2)cc1`: the Potency entry in test [1], in test [3], in [5], in test [10], in [6] and in test [7] was “inactive” in each case. In addition, the Potency result in test [9] and in test [12] was “inactive” throughout. The Potency in test [8] was 48.9 µM (active); in test [11], 7.74 µM (active).
`CC[C@]1(O)CC[C@H]2[C@@H]3CCC4=CCCC[C@@H]4[C@H]3CC[C@@]21C`: the Potency entry in test [14], in [5], in test [10], in [6], in [8] and in [9] was “inactive” each time. The Potency result in test [11] is “inactive”. In addition, the results for the Potency in test [7] and in test [13] were 33.5 µM (active) and 15 µM (active), respectively.
`Cc1c([N+](=O)[O-])c(C)c([N+](=O)[O-])c(C(C)(C)C)c1[N+](=O)[O-]`: the Potency entry in test [2], in test [3], in [4], in test [5], in test [10] and in test [6] was “inactive” throughout. The Potency entry in test [7], in [9], in test [11] and in test [12] was “inactive” each time.
Turning to `CCC(C)Nc1c([N+](=O)[O-])cc(C(C)(C)C)cc1[N+](=O)[O-]` (stereo not drawn), the Potency entry in [1], in test [2], in test [6], in [9], in [11] and in test [12] was “inactive” each time. The Potency in test [5] is 71 µM (active).
For the compound `CCC[CH2][Sn]([CH2]CCC)([O]C(C)=O)[O]C(C)=O`, the Potency result in test [1], in [5] and in [12] was “inactive” each time. In addition, the Potency in test [2] was 0.138 µM (active); in test [4] it was 0.138 µM (active); in test [10] it was 0.437 µM (active); in [6], 0.437 µM (active); in test [9], 0.138 µM (active); in test [11], 0.0347 µM (active).
As for `CC(=O)[O-].CC(=O)[O-].CC(=O)[O-].[Sb+3]`, the activity change, negative = cytotoxicity in [14] is 2.3% [at 2.72 µM]; in test [6], -10.2% [at 3.26 µM]. Further, the results for the viability change, negative = cytotoxic in [4] and in test [9] were 0.176% [at 3.27 µM] and 3.7% [at 3.27 µM], respectively.
As for `CCC(OC(C)=O)C(CC(C)NC)(c1ccccc1)c1ccccc1` (stereo not drawn), the Potency result in test [1], in test [5], in [11] and in [12] was “inactive” each time. Besides, the Potency in test [2] was 30.9 µM (active); in test [10] it was 69.2 µM (active); in test [6], 69.2 µM (active); in test [7] it was 69.2 µM (active); in test [9] it was 69.2 µM (active).
In the case of `Cc1cc(C2CC2)nc(Nc2ccccc2)n1`, the Potency entry in test [2], in test [10], in test [6], in test [7] and in test [11] was “inactive” each time. For the same compound, the Potency in test [3] is 19.3 µM (active); in [5] it was 39.9 µM (active); in test [8] it was 54.5 µM (active).
Take `N#Cc1c2ccccc2cc2ccccc12`: the Potency result in [1], in [2], in test [3], in [5], in test [8] and in [11] was “inactive” in each case. The Potency result in test [12] and in test [13] was “inactive” in each case.
